Source: PubChem (The Scripps Research Institute Molecular Screening Center)
FBW7 act: activators of human E3 ligase FBW7; hit rate 0.13% among 650,000; AlphaScreen FBW7–phospho-cyclin E peptide binding, activator screen; AID 1259310; normalized activity (activation), % at 26.1 µM; Q969H0; in the data active = normalized activity above about 1.9%;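 also: purified mutant Fbw7 with reduced substrate affinity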
MITF inh: human MITF inhibition, primary screen; inhibition, % at 2.6 µM; AlphaScreen MITF homodimerization, bead proximity signal; hit rate 0.91% among 650,000; O75030; in the data active = inhibition above about 50%;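 also: 0% = vehicle wells with protein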
Target sequence (O75030 whole entry, looked up): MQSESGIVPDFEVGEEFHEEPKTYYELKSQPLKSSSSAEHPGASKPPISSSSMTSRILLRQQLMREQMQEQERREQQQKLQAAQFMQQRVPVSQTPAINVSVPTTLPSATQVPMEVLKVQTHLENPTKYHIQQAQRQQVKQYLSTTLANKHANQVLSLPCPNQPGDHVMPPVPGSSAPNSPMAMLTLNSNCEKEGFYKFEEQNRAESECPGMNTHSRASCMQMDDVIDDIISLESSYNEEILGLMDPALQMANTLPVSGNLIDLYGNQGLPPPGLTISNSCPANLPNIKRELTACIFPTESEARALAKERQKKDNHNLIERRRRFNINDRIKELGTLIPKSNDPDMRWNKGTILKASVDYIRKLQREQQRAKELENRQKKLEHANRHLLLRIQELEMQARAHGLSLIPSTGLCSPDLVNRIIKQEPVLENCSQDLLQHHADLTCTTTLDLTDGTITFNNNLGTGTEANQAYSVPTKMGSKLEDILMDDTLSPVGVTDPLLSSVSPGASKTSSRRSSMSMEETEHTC
TEAD-YAP block: TEAD-YAP interaction inhibition | hit rate 1.4% among 640,000 | inhibition, % at 9.12 µM | HEK-TIYL cells, TEAD-Gal4/YAP UAS-luciferase luminescence; in the data active = inhibition above about 32%;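 also: 0% = median of test compound wells and 100% = reference inhibitor wells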
GPR151 activ: human GPR151 activation; activation, % at 11.2 µM; hit rate 1% among 650,000; PathHunter beta-arrestin GPR151 cells, luminescence; Q8TDV0; in the data active = activation above about 4.9%;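 also: 0% = median of compound wells and 100% = cells with positive control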
An asterisk follows results filed as active; ! = not active in a repeat. An excerpt weighted towards active compounds, which were near 3.5% of everything screened.

SMILES | FBW7 act | MITF inh | TEAD-YAP block | GPR151 activ
COc1ccc(-n2ncc3c(Nc4ccccc4SC)ncnc32)cc1 | -0.2 | -2.2 | 55.3* | 0.9
COc1ccc(C(=O)Nn2c(SCC(=O)c3ccc(F)cc3)nc3ccccc3c2=O)cc1 | 0.1 | 10.5 | 46.2* | 0.0
COC(=O)c1c(NC(=O)c2ccc3c(c2)OCO3)sc(C)c1C | 0.1 | 0.5 | -8.8 | -0.3
CCOC(=O)c1oc2c(C)c(O)ccc2c(=O)c1-c1nncn1-c1ccccc1 | 0.0 | 2.9 | 2.4 | -0.7
O=C(c1cc(COc2ccc3ncccc3c2)on1)N1CCCC(OCc2ccccn2)C1 (stereo not given) | -0.1 | 5.9 | 38.9* | 1.6
COc1ccc(-c2cccc3cnc(Nc4ccc(-n5cnc(N6CCOCC6)n5)cc4)nc23)cc1F | 0.8 | -9.9 | 1.4 | -0.1
Cc1nc(SCC(=O)Nc2ccc(S(=O)(=O)N3CCOCC3)cc2)nc(C)c1C | 0.1 | -4.5 | -0.8 | 0.3
O=C(O)CCCN1C(=O)/C(=C/c2ccc(O)cc2)SC1=S | -0.2 | 15.1 | 75.4* | -5.5
CN(c1ccc(C(=O)Nc2ccccc2)cc1)S(=O)(=O)c1ccccc1 | 0.0 | -9.5 | -15.5 | -0.1
Cc1cnc(Nc2cnccn2)nc1NCCc1ccc(O)cc1 | 0.2 | 14.7 | 35.7* | -1.4
COc1ccc(/C=N/Nc2nnc(Cc3ccccc3)c(=O)[nH]2)cc1OC | 0.0 | 15.0 | 3.8 | -0.1
COc1cc(C2C(C#N)=C(N)Oc3c2ccc2ccccc32)ccc1O (stereo not given) | -0.1 | 2.3 | 57.8* | 1.9
COc1ccc(/C=N\Nc2nc3ccccc3s2)cc1 | -0.3 | -3.4 | 42.2* | -2.2
C=CCOc1ccc(C(Nc2ccccn2)c2ccc3cccnc3c2O)cc1 (stereo not given) | -1.0 | 55.3* | 85.7* | 0.9
Fc1ccc(C2CC(c3ccc(I)cc3)=NN2c2ccccc2)cc1 (stereo not given) | 0.0 | -1.8 | -7.1 | -1.1
O=C(O)c1cc(NC(=O)c2ccc(Cl)cc2Cl)cc(C(=O)O)c1 | 0.1 | -0.1 | 12.8 | 3.9
O=c1[nH]c(COc2ccc(F)cc2)nc2sc3c(c12)CCC3 | 0.0 | -7.7 | -4.7 | -0.7
CC(C)CC(NC1=C(Cl)C(=O)c2ccccc2C1=O)C(=O)O (stereo not given) | -0.1 | 0.9 | -18.2 | 0.0
Cc1cccc(Cc2cnc(NC(=O)COc3ccccc3C)s2)c1 | 0.1 | -1.9 | 54.0* | 0.6
CC(C)(C)C(=O)CNC(=O)c1ccncc1 | 0.0 | 9.9 | 57.1* | 0.6
CC(C)n1cnc2c(NC3CCN(Cc4ccccc4)CC3)nc(Cl)nc21 | 0.0 | -2.1 | 46.8* | 0.5
CCCc1cc(C(=O)Nc2ccc(F)cc2F)no1 | -0.1 | 1.0 | -31.0 | -1.6
O=C(CCc1ccccc1)Nc1ncc(Cc2ccccc2)s1 | 0.1 | 8.4 | 48.8* | -0.9
Cc1cc(C(=O)CSc2nc(N)cc(=O)[nH]2)ccc1F | -0.3 | -12.8 | -13.9 | -1.1
O=C1NC(C2CCCCC2)=NN/C1=C(/O)c1ccncc1 | 0.1 | 2.5 | -4.1 | -1.8
SMILES | FBW7 act | MITF inh | TEAD-YAP block | GPR151 activ
COc1ccc(Cc2cnc(NC(=O)COc3ccccc3OC)s2)cc1 | 0.5 | -1.5 | 47.8* | 0.9
CCn1c(-c2ccc(F)cc2)csc1=Nc1cc(OC)c(Cl)cc1OC | -0.5 | 27.7 | 33.2* | 2.0
COc1ccc(NS(=O)(=O)c2ccc(Cc3ccc(S(=O)(=O)Nc4ccc(OC)cc4OC)cc3)cc2)c(OC)c1 | 0.7 | 20.1 | 37.1* | 0.0
CC(=O)c1ccc(-c2cc(F)cc3c2OC(CNC(=O)/C=C/c2cccnc2)C3)s1 (stereo not given) | 0.1 | 0.4 | 33.1* | -0.9
O=C(O)C1C(C(=O)Nc2ccc(Cl)cc2)C2C=CC1C21CC1 (stereo not given) | 0.5 | 17.8 | -12.5 | -1.5
C=CCn1c(=NC(=O)C2=COCCO2)sc2cccc(OC)c21 | 0.1 | 6.5 | -10.4 | -0.6
CCCOC(=O)C1=C(C)NC2=C(C(=O)CC(c3ccc(OC)cc3)C2)C1c1ccc(OCC)cc1 (stereo not given) | 0.5 | 16.6 | 15.0 | 1.1
COc1ccc(CNc2ccc(C(=O)Nc3ccc(C)cc3C)cc2[N+](=O)[O-])cc1 | -0.1 | -11.7 | 55.7* | -1.5
Cc1nc(SCC(=O)N(C(C)C)C(C)C)c2c(C)c(C)sc2n1 | 0.0 | -3.9 | 50.9* | 1.1
COc1ccc(-c2nc(C(N)=O)c3[nH]c(=O)n(-c4cccc(C)c4)c3n2)cc1 | 0.8 | 15.1 | 58.2* | -0.1
Cc1[nH]cnc1CN1CCCC(C(=O)c2ccc(Oc3ccccc3)cc2)C1 (stereo not given) | 0.5 | 9.2 | 32.5* | 1.5
N#Cc1ccc(Oc2ccc(S(=O)(=O)N3CCCCC3)cc2[N+](=O)[O-])cc1 | 0.0 | 9.8 | 2.8 | -0.7
CC(C)Oc1nc(-c2ccccc2Cl)nc2ccccc12 | -0.1 | 0.8 | 4.2 | 0.7
Cc1ccc(Oc2ccc(NC(=O)c3ccncc3)cc2)cc1C | 0.1 | 6.8 | 35.6* | -0.4
CNC(=O)/C(=C\c1ccc(Cl)cc1)NC(=O)c1ccc([N+](=O)[O-])cc1 | 0.2 | 5.5 | 15.1 | 2.0
O=C(CN1CCN(Cc2ccc3c(c2)OCO3)CC1)N1N=CCC1c1ccccc1 (stereo not given) | 0.3 | 15.4 | 5.0 | 0.0
CCC(C)NC(=O)Cn1nnc(-c2ccc(OC)c(OC)c2)n1 (stereo not given) | -0.1 | -4.6 | 6.2 | -0.7
O=C(CC12CC3CC(CC(C3)C1)C2)Nc1nn[nH]n1 | -0.1 | 3.2 | -2.9 | 1.3
O=C(NCc1ccc(N2CCCC2=O)cc1)c1ccc(F)cc1F | 0.0 | 7.1 | -8.7 | 1.6
C(=N\Nc1ccc2ccccc2n1)/c1ccc2c(c1)OCCO2 | -0.1 | 2.7 | 79.9* | -1.5
Cc1cc(C(=O)NC(CC(C)C)C(=O)O)cc(C)c1[N+](=O)[O-] (stereo not given) | -0.1 | -21.3 | -5.2 | 0.4
CC(C)N(CCNc1nc(Nc2nccc3ccccc23)nc2c1ncn2C(C)C)C(C)C | 0.0 | 19.9 | 50.2* | -0.8
Cc1cc(C)c(C(=O)N2CCC(=O)N(Cc3cn4cccc(C)c4n3)CC2)[nH]1 | 0.1 | -0.5 | -7.1 | 2.7
O=[N+]([O-])c1c(Sc2ncnc3nc[nH]c23)ccc2nsnc12 | 0.1 | 22.0 | -6.3 | -1.0
COc1cccc(C2=CC(c3cccc(OC)c3)n3nnnc3N2)c1 (stereo not given) | -0.1 | -3.4 | 55.8* | 0.9
SMILES | FBW7 act | MITF inh | TEAD-YAP block | GPR151 activ
Clc1ccc(-c2cnc3ccc(NCCc4cccnc4)nn23)cc1 | -0.2 | -5.7 | 51.6* | 0.7
Cc1cccc(OCC(=O)Nc2ccc(F)c([N+](=O)[O-])c2)c1 | -0.3 | 1.1 | 32.0* | 0.5
Cc1ccc(Cl)cc1N1CCN(C(=O)c2coc(=O)c3ccccc23)CC1 | -0.1 | -10.3 | 61.2* | 0.7
CN1CCN(C(=O)c2ccc(-c3nc4ccc(C(=O)NCc5ccccc5)cc4s3)cc2)CC1 | 0.1 | -1.4 | 0.7 | 1.1
CCn1nc(C)cc1C(=O)Nc1nc(-c2ccc(C(C)C)cc2)cs1 | 0.3 | 7.4 | 37.9* | 1.6
Fc1ccc(C(CCCN2CCN3CCCC3C2)c2ccc(F)cc2)cc1 (stereo not given) | -0.1 | -3.9 | -1.0 | 1.3
O=C(N1CCN(c2ccccc2F)CC1)N1c2ccccc2Sc2ccccc21 | -0.1 | 10.8 | 63.6* | 1.9
C=CCOc1ccccc1CNc1cccc(C(=O)O)c1 | 0.4 | 16.7 | 2.0 | -2.0
CN(C)c1ccc(/C=N/NC(=O)c2ccn(C)n2)cc1 | 0.0 | 12.8 | -13.4 | -3.5
Cc1ccccc1C(NC(=O)C1CCN(C(=O)NC(C)(C)C)CC1)c1ccccn1 (stereo not given) | 0.0 | -17.6 | -5.5 | 0.1
O=C1NC2(CCN(Cc3ccc(F)c(F)c3)CC2)Oc2ccccc21 | 0.2 | 2.5 | -0.9 | 0.6
CC1Cc2cc(S(=O)(=O)CCC(=O)Nc3ccccc3)ccc2N1C(=O)C1CC1 (stereo not given) | -0.2 | -2.5 | 5.1 | 0.1
